The test system of assay [1] is Plasmodium falciparum Sir2 (PF13_0152, Sir2A). In words: Plasmodium falciparum Sir2A binding compounds – biochemical, small-molecule microarray, 635 nm fluorescence, primary screen (AID 1098).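 Note: score merges spot fluorescence intensity with its signal-to-noise ratio.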 The conditions noted are these: fluorescence 635 nm, higher = more signal.
A short description of assay [2]: probe aDKK1 binding to arrayed compounds – biochemical, biotinylated probe, 635/667 nm fluorescence, primary screen (AID 1099).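 Note: score merges 667nm spot fluorescence with signal to noise across triplicate slides; reference of the scale not given here.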 The conditions noted are these: small-molecule microarray, higher = more signal.
The nature of assay [3]: probe aCHRDL2 binding to arrayed compounds – biochemical, biotinylated probe, 635/667 nm fluorescence, primary screen (AID 1100). Particulars: small-molecule microarray, higher = more signal.
Assay [4] is described as follows: change in splice reporter luminescence, either direction, cell-based, HEK293, spliceosome inhibition project, primary screen (AID 1101).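 Note: HEK293 cells carrying a splicing-competent luciferase reporter gene; test concentration not given here.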 The conditions noted are these: HEK293 splicing luciferase reporter, 24 h, higher = more signal, called active from +8 up or from −8 down. For orientation: Reporter assays use an easily measured gene product as a stand-in for the process of interest.

Assay [5] concerns the target Fibroblast growth factor 10 (Homo sapiens) (UniProt O15520). Kind of assay: compounds binding fibroblast growth factor 10 – biochemical, small-molecule microarray, 635 nm fluorescence, primary screen (AID 1102). Particulars: FGF10 binding, fluorescence 635 nm, higher = more signal.
Assay [6] deals with glycogen synthase kinase-3 (GSK3A per assay name; protocol says GSK3B). In words: compounds binding glycogen synthase kinase-3 – biochemical, small-molecule microarray, 635 nm fluorescence, GSK3A, primary screen (AID 1103). Note: the record names both GSK3A and GSK3B. Particulars: fluorescence 635 nm, higher = more signal.
Assay [7] has as its target Epidermal growth factor receptor (Homo sapiens) (UniProt P00533). In words: compounds binding epidermal growth factor receptor – biochemical, small-molecule microarray, 635 nm fluorescence, primary screen (AID 1104).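 Note: score merges 667 nm emission intensity with spot signal to noise over triplicate slides.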 The conditions noted are these: EGFR binding, higher = more signal.
The target in assay [8] is Follistatin-related protein 3 (Homo sapiens) (UniProt O95633). Kind of assay: compounds binding follistatin-related protein 3 – biochemical, small-molecule microarray, 635 nm fluorescence, primary screen (AID 1105).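 Note: score merges emission near 667 nm and signal to noise per printed spot across three slides.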 Particulars: FSTL3 binding, higher = more signal.
In assay [9] the target is Dickkopf-related protein 1 (Homo sapiens) (UniProt O94907). In words: small molecules binding DKK1 protein – biochemical, small-molecule microarray, 635 nm fluorescence scan, primary screen (AID 1106).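 Note: score merges emission near 667 nm with signal to noise over three replicate slides.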 The conditions noted are these: higher = more signal.
The test system of assay [10] is Inhibin beta A chain (activin A). In words: small molecules binding activin A – biochemical, small-molecule microarray, 635 nm fluorescence scan, primary screen (AID 1107).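 Note: mouse activin A protein probed at 4.33 µg/mL on printed slides; score merges bound-protein fluorescence near 667 nm with spot signal-to-noise.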 The conditions noted are these: INHBA, higher = more signal.

Activity calls are given as the source filed them.

Chain of Follistatin-related protein 3 (Homo sapiens) (O95633 whole entry, looked up): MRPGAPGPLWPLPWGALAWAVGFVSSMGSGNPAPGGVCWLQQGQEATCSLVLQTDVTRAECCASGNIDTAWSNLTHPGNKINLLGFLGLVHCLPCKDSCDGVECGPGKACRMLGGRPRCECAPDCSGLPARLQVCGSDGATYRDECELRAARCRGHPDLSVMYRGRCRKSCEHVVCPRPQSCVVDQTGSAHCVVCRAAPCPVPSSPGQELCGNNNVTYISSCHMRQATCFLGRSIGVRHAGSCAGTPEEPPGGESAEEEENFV
Chain of Dickkopf-related protein 1 (Homo sapiens) (O94907 whole entry, looked up): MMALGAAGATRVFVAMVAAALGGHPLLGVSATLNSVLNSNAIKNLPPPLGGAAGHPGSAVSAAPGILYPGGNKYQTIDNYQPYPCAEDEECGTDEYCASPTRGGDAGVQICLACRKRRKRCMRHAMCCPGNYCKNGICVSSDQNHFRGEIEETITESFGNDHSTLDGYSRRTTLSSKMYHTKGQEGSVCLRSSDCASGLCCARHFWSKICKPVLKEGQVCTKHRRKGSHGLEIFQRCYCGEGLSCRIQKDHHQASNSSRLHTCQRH
Chain of Epidermal growth factor receptor (Homo sapiens) (P00533 whole entry, looked up): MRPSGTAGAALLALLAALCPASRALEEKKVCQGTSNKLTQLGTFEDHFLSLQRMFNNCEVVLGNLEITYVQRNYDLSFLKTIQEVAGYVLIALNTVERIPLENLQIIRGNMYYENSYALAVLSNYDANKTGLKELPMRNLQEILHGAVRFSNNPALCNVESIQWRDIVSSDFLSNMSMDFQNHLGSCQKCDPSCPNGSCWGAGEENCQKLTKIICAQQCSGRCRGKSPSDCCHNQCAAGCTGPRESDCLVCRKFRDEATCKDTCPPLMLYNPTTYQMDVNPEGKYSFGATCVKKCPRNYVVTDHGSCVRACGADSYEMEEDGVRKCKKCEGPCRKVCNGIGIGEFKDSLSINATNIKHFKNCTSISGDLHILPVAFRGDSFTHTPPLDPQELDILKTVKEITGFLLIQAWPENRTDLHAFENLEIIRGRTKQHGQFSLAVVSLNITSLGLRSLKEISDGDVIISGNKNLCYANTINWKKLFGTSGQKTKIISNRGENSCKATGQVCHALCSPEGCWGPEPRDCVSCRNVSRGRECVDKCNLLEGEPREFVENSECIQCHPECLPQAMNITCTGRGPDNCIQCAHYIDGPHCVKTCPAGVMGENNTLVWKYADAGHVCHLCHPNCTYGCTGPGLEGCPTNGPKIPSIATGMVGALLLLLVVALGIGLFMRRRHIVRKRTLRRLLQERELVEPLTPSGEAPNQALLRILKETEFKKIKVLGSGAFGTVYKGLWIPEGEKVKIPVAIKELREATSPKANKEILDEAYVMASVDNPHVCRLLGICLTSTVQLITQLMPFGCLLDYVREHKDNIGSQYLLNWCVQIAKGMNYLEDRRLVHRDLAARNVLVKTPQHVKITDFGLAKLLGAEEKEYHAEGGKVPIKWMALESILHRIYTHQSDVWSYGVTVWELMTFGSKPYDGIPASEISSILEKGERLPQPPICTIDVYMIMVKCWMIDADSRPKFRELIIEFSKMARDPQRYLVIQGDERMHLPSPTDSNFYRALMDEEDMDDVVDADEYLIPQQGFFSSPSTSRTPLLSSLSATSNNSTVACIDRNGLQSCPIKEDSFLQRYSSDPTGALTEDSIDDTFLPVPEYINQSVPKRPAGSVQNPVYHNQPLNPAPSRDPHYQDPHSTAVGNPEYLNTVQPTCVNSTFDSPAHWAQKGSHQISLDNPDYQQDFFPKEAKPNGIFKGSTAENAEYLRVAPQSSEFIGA
Chain of Fibroblast growth factor 10 (Homo sapiens) (O15520 whole entry, looked up): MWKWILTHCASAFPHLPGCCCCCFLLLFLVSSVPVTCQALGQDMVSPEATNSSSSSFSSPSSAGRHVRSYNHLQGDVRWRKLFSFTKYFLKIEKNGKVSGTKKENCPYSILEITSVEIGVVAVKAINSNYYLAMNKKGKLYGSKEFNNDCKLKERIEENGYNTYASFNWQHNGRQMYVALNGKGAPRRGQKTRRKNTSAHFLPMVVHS

Take `CN1C(=O)C2C(C1=O)C1C=C(CCCO)C2C(C2CC2)N1C` (stereo not given): the composite z-score in assay [1] is 0.264; in assay [2], 0.0917; in [3], 0.38; in assay [5], -0.158; in assay [6] it was -0.83; in assay [7] it was 0.0501. The composite z-score in assay [8] was -0.694; in [9], -0.741; in assay [10], 0.411. In addition, in [4], the z-score is -0.89 (inactive).
With `CCOC(=O)C[C@H]1[C@H](OC(=O)c2ccc(-c3ccccc3)cc2)[C@@H](NC(=O)C2CCCCC2)c2cc(OCCCO)ccc2N1C(=O)Cc1ccc(OC)cc1`, the composite z-score in [1] was -0.186; in assay [2], 0.0229; in assay [3] it was 0.0338; in assay [5] it was 0.135; in [6], 0.178; in assay [7] it was 0.273. Also, the composite z-score is 0.217 in assay [8], 0.0901 in assay [9] and 0.647 in assay [10]. Further, in [4], the z-score is -0.772 (inactive).
Regarding `C=C[C@H](C)[C@@H](OC(=O)Nc1ccc(SC)cc1)c1ccc(OCCO)cc1`, the composite z-score in assay [1] was 1.11; in [2], -0.189; in assay [3] it was 0.529; in [5] it was 1.02; in [6], 0.321; in assay [7], -0.359. Also, the figures for the composite z-score in [8], in assay [9] and in assay [10] were 0.379, -0.395 and 0.246, respectively. In addition, the z-score in assay [4] was -1.36 (inactive).
For `CCCCN1CC=CC23O[C@@H]4C=CCCOC(=O)C4[C@H]2C(=O)N(CCO)[C@@H]3C1=O` (stereo not given in full), the composite z-score in assay [1] was -1.33; in assay [2] it was -0.364; in [3] it was 0.297; in assay [5], 0.107; in assay [6], -0.248; in assay [7] it was -1.19. Also, the composite z-score in assay [8] was -0.838; in assay [9], -0.587; in [10], 0.0542. The z-score in assay [4] was 0.244 (inactive).
For `[N-]=[N+]=NCc1ccccc1C[C@]1(C(=O)N2CCCCC2)COC(c2ccc(OCCCO)cc2)=N1`, the composite z-score in assay [1] was 0.314; in assay [2], 0.0279; in [3], 0.552; in [5], 0.786; in [6] it was 1.02; in assay [7], 1.1. Further, the values for the composite z-score in assay [8], in assay [9] and in assay [10] were 0.636, 0.221 and -0.297, respectively. In assay [4], the z-score is 0.0234 (inactive).
Consider `C=CCN1C(=O)[C@@]2(O[C@@H](CCO)[C@H]([Si](C)(C)c3ccc(OC)cc3)[C@H]2C)c2cc(N3CCCCC3=O)ccc21`, for which the composite z-score was 0.774 in assay [1]; -0.0333 in [2]; 0.0918 in assay [3]; 0.839 in assay [5]; 0.399 in [6]; 0.169 in [7]. Also, the results for the composite z-score in [8], in [9] and in assay [10] were 0.547, 0.342 and 0.488, respectively. In addition, the z-score in assay [4] is -2.02 (inactive).
Regarding `O=C1O[C@@H](c2ccccc2)[C@@H](c2ccccc2)N2[C@@H](c3ccccc3OCCO)[C@]3(C(=O)Nc4ccc(C#CC5(O)CCCCCC5)cc43)[C@@H](C(=O)N3CCCCCCC3)[C@H]12`, the composite z-score stood at 2.16 in assay [1]; 3.21 in assay [2]; 1.84 in assay [3]; 1.66 in assay [5]; 1.45 in assay [6]; 2.09 in assay [7]. The composite z-score in [8] came out at 1.77; in assay [9], 2.68; in assay [10] it was 1.91. Further, the z-score in [4] was -1.3 (inactive).
As for `COC(=O)[C@]1(Cc2ccccc2N=[N+]=[N-])N=C(c2ccc(OCCCO)cc2)O[C@@H]1c1ccccc1CN=[N+]=[N-]`, the composite z-score in assay [1] stood at 0.843; in assay [2], 2.44; in [3], 1.13; in assay [5] it was 0.975; in assay [6], 0.712; in [7] it was 0.0466. Also, the figures for the composite z-score in assay [8], in assay [9] and in [10] were 0.315, 0.236 and 1.1, respectively. For the same compound, in assay [4], the z-score was 2.71 (inactive).
In the case of `C=CCC(OC(C)=O)[C@@H]1[C@@H](N(Cc2ccc(-c3ccccc3)cc2)C(=O)Cc2ccc(OC)cc2)c2cc(OCCCO)ccc2N1C(=O)c1ccc2ccccc2c1` (stereo not given in full), the composite z-score in assay [1] is 0.0435; in [2], 0.0361; in [3] it was -0.002; in assay [5], -0.0566; in [6] it was -0.0533; in [7], -0.0792. Besides, the results for the composite z-score in assay [8], in assay [9] and in [10] were 0.538, -0.0863 and 1.17, respectively. In assay [4], the z-score is -0.147 (inactive).
`COCCOC(=O)N1C(=O)[C@@]2(c3cc(C#CCCO)ccc31)[C@H](C(=O)N1CCN(c3ncccn3)CC1)[C@H]1C(=O)O[C@H](c3ccccc3)[C@H](c3ccccc3)N1[C@@H]2c1ccc(OCCO)cc1`: the composite z-score in [1] is 1.24; in assay [2], -0.019; in assay [3], 0.349; in [5] it was 1.22; in assay [6], 0.823; in assay [7], 0.592. For the same compound, the composite z-score in assay [8] worked out at 1.38; in assay [9] it was 0.514; in [10], 0.356. In addition, the z-score in assay [4] was -1.1 (inactive).
As for `CC1C2C(CCCO)=CC(C3C(=O)N(C)C(=O)C23)N1Cc1cccc(OC(F)(F)F)c1` (stereo not given), the composite z-score in [1] is 1.47; in assay [2], 0.784; in assay [3], 0.44; in assay [5], 0.684; in [6], 1.3; in [7], 0.0422. Moreover, the composite z-score in [8] is 0.231; in assay [9] it was -0.124; in assay [10] it was 0.527. The z-score in assay [4] is -1.06 (inactive).
In the case of `COCCOC(=O)N1C(=O)[C@@]2(c3cc(C#CC4(O)CCCCCC4)ccc31)[C@H](C(N)=O)[C@H]1C(=O)O[C@H](c3ccccc3)[C@H](c3ccccc3)N1[C@@H]2c1ccc(OCCO)cc1`, the composite z-score in assay [1] came out at 0.804; in assay [2], 0.527; in assay [3] it was 0.668; in assay [5], 0.99; in [6], 1.28; in [7], 0.484. Besides, the composite z-score in assay [8] was found to be 0.974; in [9] it was 0.338; in assay [10], 0.725. The z-score in [4] is -0.0691 (inactive).
On to `O=C1O[C@H](c2ccccc2)[C@H](c2ccccc2)N2[C@H]1[C@@H](C(=O)N1CCCCCCC1)[C@]1(C(=O)Nc3ccc(C#CCCO)cc31)[C@H]2c1ccc(O)cc1`, for which the composite z-score was determined as 2.11 in assay [1]; 2.97 in assay [2]; 1.72 in [3]; 1.67 in assay [5]; 1.47 in assay [6]; 1.99 in [7]. The results for the composite z-score in [8], in assay [9] and in assay [10] were 1.74, 2.7 and 1.96, respectively. In addition, the z-score in [4] is -0.547 (inactive).
`O=C1O[C@H](c2ccccc2)[C@H](c2ccccc2)N2[C@H]1[C@@H](C(=O)Nc1nc3ccccc3s1)[C@]1(C(=O)Nc3ccccc31)[C@H]2c1ccccc1OCCO`: the composite z-score in assay [1] is 1.42; in assay [2], 0.0289; in [3], 0.505; in assay [5], 0.475; in [6], 0.901; in [7] it was -0.115. For the same compound, the composite z-score in [8] is 0.399; in assay [9], -0.086; in assay [10], 0.121. In addition, in [4], the z-score was -0.539 (inactive).

Values taken from PubChem BioAssay.
